# Assay results published in the supplement of paper PMC10646978.
# ± gives the standard deviation.
# Tests used:
# Conditions in all cases: modulator concentration 10 µM
# [1] = system: RAW-Dual (murine macrophage reporter line); assay: NF-kB reporter (SEAP) activity fold change vs agonist alone; higher = enhanced NF-kB activity
# Summary of the method: (§1)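 RAW-Dual murine macrophage reporter cells were seeded at 50 000 per well in 384-well plates and pre-incubated 1 hour at 37 °C with compound pin-transferred to 10 μM final. After 1 hour, a PRR agonist was added and cells incubated overnight. Supernatant NF-κB (SEAP, QUANTI-Blue, 620 nm absorbance) and IRF (Lucia luciferase, QUANTI-Luc, luminescence) signals were divided by the mean agonist-only control on the same plate to give fold change. Two replicate plates were averaged, with errors by propagation.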
# [2] = system: RAW-Dual (murine macrophage reporter line); assay: IRF reporter (Lucia luciferase) activity fold change vs agonist alone; higher = enhanced IRF activity
# Summary of the method: as §1
# [3] = system: RAW-Dual (murine macrophage reporter line); assay: viability score (confluency relative to resting cells, overnight) (fraction); higher = more viable, active = viable (0.7 or more)
# Summary of the method: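 RAW-Dual macrophages in 384-well plates were exposed overnight to compound at 10 μM final. Confluency was imaged with IncuCyte, and two confluency masks were generated with IncuCyte software over all imaged wells. The viability score is confluency expressed relative to resting cells. Compounds were called viable if both masks exceeded 70% of resting cells.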
# [4] = agonist: CpG ODN 1826 0.5 ug/mL
Compound,"NF-kB reporter [1, 4]",NF-kB reporter ([1]; agonist: LPS 0.1 ug/mL),NF-kB reporter ([1]; agonist: MPLA […]),IRF reporter ([2]; agonist: 3'3'-cGAMP 10 ug/mL),IRF reporter ([2]; agonist: LPS 0.1 ug/mL),IRF reporter ([2]; agonist: MPLA […]),viability score [3]
COc1cc(CNCc2ccc3ccccc3c2)cc(OC)c1,1.26 ± 0.12,0.986 ± 0.1,1.24 ± 0.1,1.19 ± 0.35,0.906 ± 0.043,2.05 ± 0.17,0.589 (inactive)
Br.Cc1nc(C)c(-c2csc(Nc3cccc(C(=O)O)c3)n2)s1,0.754 ± 0.067,0.883 ± 0.082,1.08 ± 0.11,0.882 ± 0.048,1.36 ± 0.087,1.56 ± 0.13,1 (active)
CC(=O)Oc1cccc2c1C(=O)c1c(OC(C)=O)cc(C(=O)O)cc1C2=O,1.14 ± 0.088,1.04 ± 0.077,1.01 ± 0.049,0.971 ± 0.068,0.954 ± 0.033,0.939 ± 0.12,1 (active)
CC(C)(C)C1CCc2c(sc(NC(=O)c3ccc(Cl)cc3)c2C(N)=O)C1 (configuration not stated),1.02 ± 0.086,1.05 ± 0.093,0.91 ± 0.081,0.961 ± 0.043,1.55 ± 0.23,1.16 ± 0.089,1.01 (active)
CCOC(=O)C1=C(C)NC(C)=C(C(=O)OCC)C1c1ccccc1/C=C/C(=O)OC(C)(C)C,1.04 ± 0.15,1.14 ± 0.3,1.14 ± 0.26,0.586 ± 0.032,1.39 ± 0.29,1.15 ± 0.086,0.965 (active)
CCN(CC)CCN1C(=O)C(O)=C(C(=O)c2ccc(C)cc2)C1c1ccccc1 (configuration not stated),0.996 ± 0.078,0.974 ± 0.064,0.893 ± 0.041,0.827 ± 0.059,0.999 ± 0.11,0.896 ± 0.2,0.996 (active)
COc1ccc(NC(=O)CN(c2ccc(C)c(C)c2)S(C)(=O)=O)cc1Cl,0.912 ± 0.096,1.14 ± 0.12,0.886 ± 0.032,0.857 ± 0.14,0.973 ± 0.045,0.858 ± 0.079,1 (active)
CCN1CCN(c2nc3c(c(=O)[nH]c(=O)n3C)n2CC(O)COc2cc(C)ccc2C(C)C)CC1 (configuration not stated),1.18 ± 0.067,1.08 ± 0.086,1.2 ± 0.064,1.1 ± 0.061,1.38 ± 0.14,1.48 ± 0.31,0.956 (active)
Cn1c(=O)[nH]c(=O)c2c1nc(N1CCCCC1)n2CCC#N,1.1 ± 0.07,1.09 ± 0.07,0.952 ± 0.071,0.945 ± 0.033,1.33 ± 0.093,1.1 ± 0.16,1 (active)
COc1cc2nc(N3CCN(C(=O)C4COc5ccccc5O4)CC3)nc(N)c2cc1OC.CS(=O)(=O)O (configuration not stated),0.103 ± 0.014,1.29 ± 0.2,1.2 ± 0.082,0.273 ± 0.017,1.44 ± 0.33,1.97 ± 0.15,0.914 (active)
CCNC1(C(N)=O)CCN(c2ncnc3c2nc(-c2ccccc2Cl)n3-c2ccc(Cl)cc2)CC1.Cl,1.24 ± 0.11,0.479 ± 0.038,0.674 ± 0.036,0.19 ± 0.0086,0.464 ± 0.13,0.484 ± 0.12,0.688 (inactive)
O=S(=O)(Cc1ccccc1)c1nc2ccccc2n1Cc1ccc(Cl)cc1,0.661 ± 0.045,1.1 ± 0.071,0.978 ± 0.057,1.32 ± 0.059,1.35 ± 0.092,1.36 ± 0.19,0.965 (active)
NS(=O)(=O)c1ccc2c(c1)C1C=CCC1C(C(=O)O)N2 (configuration not stated),0.586 ± 0.049,0.992 ± 0.15,1.01 ± 0.075,0.8 ± 0.043,0.931 ± 0.055,1.01 ± 0.089,0.997 (active)
Cc1nccn1CC1CCc2c(c3ccccc3n2C)C1=O.Cl (configuration not stated),0.82 ± 0.2,0.909 ± 0.28,0.84 ± 0.047,0.889 ± 0.051,1.19 ± 0.23,1.22 ± 0.33,0.638 (inactive)
O=C(CCCCCCNC(=O)c1cnc(N(c2ccccc2)c2ccccc2)nc1)NO,1.14 ± 0.067,0.318 ± 0.026,0.797 ± 0.15,0.954 ± 0.08,2.78 ± 0.69,3.16 ± 1,0.95 (active)
c1ccc(C2=Nc3ccccc3N=C(c3ccccc3)c3ccccc32)cc1,0.676 ± 0.039,1.18 ± 0.13,1.08 ± 0.066,0.914 ± 0.036,1.2 ± 0.1,1.01 ± 0.096,0.979 (active)
CCC(=O)Nc1ccc(S(=O)(=O)NCC2CCN(c3ncc(F)cn3)CC2)c(C)c1,1.06 ± 0.096,1.2 ± 0.096,1.04 ± 0.065,1.79 ± 0.1,1.21 ± 0.11,1.08 ± 0.093,0.986 (active)
CCOC(=O)[C@@H](N)Cc1ccc(-c2cc(O[C@H](c3ccc(Cl)cc3-n3ccc(C)n3)C(F)(F)F)nc(N)n2)cc1.O=C(O)CNC(=O)c1ccccc1,0.504 ± 0.06,0.512 ± 0.053,0.937 ± 0.11,0.734 ± 0.043,0.787 ± 0.026,3.54 ± 0.34,0.119 (inactive)
O=C(O)/C=C/c1ccc(Cn2ccnc2)cc1,0.812 ± 0.079,0.873 ± 0.05,1.07 ± 0.093,1.02 ± 0.062,1.16 ± 0.067,1.13 ± 0.12,1.01 (active)
CSCCC(NC(C)=O)C(=O)N1CCc2nc3ccc(F)cn3c(=O)c2C1 (configuration not stated),1.05 ± 0.097,1.05 ± 0.088,0.906 ± 0.074,0.97 ± 0.085,1.24 ± 0.15,1.13 ± 0.12,1.01 (active)
COC(=O)NN=Cc1cccs1,1.04 ± 0.19,1.05 ± 0.084,0.974 ± 0.11,0.987 ± 0.031,1 ± 0.096,1.22 ± 0.21,0.997 (active)
OCC1OC(Oc2ccc(O)cc2)C(O)C(O)C1O (configuration not stated),1.23 ± 0.3,0.965 ± 0.069,1.02 ± 0.08,0.891 ± 0.049,1.14 ± 0.2,1.2 ± 0.11,1 (active)
O=C(NN=Cc1ccc([N+](=O)[O-])o1)c1ccc(O)cc1,2.16 ± 0.17,1.49 ± 0.097,1.62 ± 0.066,0.956 ± 0.063,1.77 ± 0.18,1.22 ± 0.22,0.938 (active)
COc1ccccc1C(=O)Nc1ccc(Nc2ccc(-n3cccn3)nn2)cc1,2.27 ± 0.12,1.36 ± 0.12,1.91 ± 0.092,0.334 ± 0.017,1.45 ± 0.094,1.11 ± 0.1,0.721 (active)
CCN(CC)CCN1C(=O)C(O)=C(C(=O)c2ccc(Br)cc2)C1c1ccccc1F (configuration not stated),0.741 ± 0.061,0.884 ± 0.1,0.985 ± 0.1,0.94 ± 0.045,1.14 ± 0.08,1.2 ± 0.15,1.01 (active)
CS(=O)(=O)N(CC(=O)NC1CC1)c1cccc2ccccc12,1.04 ± 0.095,1.01 ± 0.12,0.901 ± 0.056,1 ± 0.039,1.59 ± 0.35,1.16 ± 0.17,1.01 (active)
